# Where “and” joins values, the source holds several entries; their conditions need not be identical. Equal entries are not always repeated. Structures can show the parent of a compound that is named as a salt. Hit rate of the full screen: of about 5,800 compounds, about 620 (11%) showed activity. The list comes from a sample in which actives are over-represented; it also holds similar structures and randomly drawn compounds. Unmarked numbers belong to inactive results.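 Rule for the calls: active = score above a cut-off or among the top three wells of a plate; in these data no inactive exceeds 0.85.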
# System: primary human hepatic stellate cells (donor 1)
# Experiment: scaled lipid accumulation score (0 = DMSO-like, 1 = nortriptyline-like); higher = stronger HSC inactivation (lipid re-accumulation), active = hit call of the paper
# Settings: 48 h
# [1] = library stock concentration: 80 uM
# [2] = library stock concentration: 400 uM
# [3] = library stock concentration: 2 mM
# [4] = library stock concentration: 10 mM
# [5] = library stock concentration: 3.33 mM
# [6] = library stock concentration: 1 mM
smiles,measurement,setting,value
COc1cc2ncnc(Nc3ccc(F)c(Cl)c3)c2cc1OCCCN1CCOCC1,scaled lipid accumulation score,[1],≤ -0.003
same,scaled lipid accumulation score,[2],≤ -0.009
same,scaled lipid accumulation score,[3],0.19
same,scaled lipid accumulation score,[4],0.65
COc1cc2ncnc(Nc3ccc(F)c(Cl)c3)c2cc1OCCCN1CCOCC1 [Gefitinib (ZD1839)],scaled lipid accumulation score,[5],0.43
"COc1cc2ncnc(Nc3ccc(F)c(Cl)c3)c2cc1OCCCN1CCOCC1 [Gefitinib (ZD1839, Iressa) (2 mM)]",scaled lipid accumulation score,[3],0.864 (active)
"COc1cc2ncnc(Nc3ccc(F)c(Cl)c3)c2cc1OCCCN1CCOCC1 [Gefitinib (ZD1839, Iressa) (0.4 mM)]",scaled lipid accumulation score,[2],0.081
C=CC(=O)Nc1cc2c(Nc3ccc(F)c(Cl)c3)ncnc2cc1OCCCN1CCOCC1,scaled lipid accumulation score,[4],0.983 (active)
C=CC(=O)Nc1ccc2ncnc(Nc3cccc(Br)c3)c2c1,scaled lipid accumulation score,[5],0.014
same,scaled lipid accumulation score,[4],0.802
C=CC(=O)Nc1cc2c(Nc3ccc(F)c(Cl)c3)ncnc2cc1C#CC(C)(C)N1CCN(C)CC1,scaled lipid accumulation score,[2],0.879 (active)
CC(=O)OCC(=O)[C@@]1(O)[C@H](OC(C)=O)C[C@H]2[C@@H]3CCC4=CC(=O)C=C[C@]4(C)[C@@]3(F)[C@@H](O)C[C@@]21C [Triamcinolone diacetate],scaled lipid accumulation score,[4],≤ 0
COc1ncc(-c2ccc3nccc(-c4ccnnc4)c3c2)cc1NS(=O)(=O)c1ccc(F)cc1F,scaled lipid accumulation score,[1],≤ -0.009
same,scaled lipid accumulation score,[2],≤ -0.009
same,scaled lipid accumulation score,[3],≤ -0.009
same,scaled lipid accumulation score,[5],0.066
same,scaled lipid accumulation score,[4],0.479 and 0.24
O=C(Nc1ccccc1)C12CC1C(=NO)c1ccccc1O2 (stereo not given),scaled lipid accumulation score,[4],≤ -0.006
Clc1cccc(Nc2nnc(-c3ccccc3)c3ccccc23)c1,scaled lipid accumulation score,[4],0.162
same,scaled lipid accumulation score,library stock concentration: 15.1 mM,0.258
CCCCCCCCCC(=O)N[C@H](CN1CCOCC1)[C@H](O)c1ccccc1 (racemic) [DL-threo-PDMP (hydrochloride)],scaled lipid accumulation score,[6],0.001
CCCn1c(=O)c(C)cn2nc(N)nc12,scaled lipid accumulation score,[4],≤ 0 and 0.03
C=C1CC[C@@H]2[C@](C)(CO)[C@H](O)CC[C@@]2(C)[C@@H]1C/C=C1/C(=O)OC[C@H]1O [Andrographolide],scaled lipid accumulation score,[5],0.094
same,scaled lipid accumulation score,[4],0.785
C[C@@H]1C[C@H]2[C@@H]3C[C@H](F)C4=CC(=O)C(Cl)=C[C@]4(C)[C@@]3(F)[C@@H](O)C[C@]2(C)[C@@]1(O)C(=O)CO,scaled lipid accumulation score,[4],≤ 0
CC1(C)S[C@@H]2[C@H](NC(=O)[C@H](N)c3ccc(O)cc3)C(=O)N2[C@H]1C(=O)O,scaled lipid accumulation score,[4],0.145
CC1(C)S[C@@H]2[C@H](NC(=O)[C@H](N)c3ccc(O)cc3)C(=O)N2[C@H]1C(=O)O [Amoxicillin Sodium],scaled lipid accumulation score,[5],≤ 0
same,scaled lipid accumulation score,[4],≤ 0
CC1(C)S[C@@H]2[C@H](NC(=O)[C@H](N)c3ccc(O)cc3)C(=O)N2[C@H]1C(=O)O [Amoxicillin],scaled lipid accumulation score,,0.056
same,scaled lipid accumulation score,[5],≤ 0
same,scaled lipid accumulation score,[4],0.044 and ≤ 0
O=C(CCC/C=C\C[C@@H]1C(/C=C/[C@@H](O)COc2cccc(C(F)(F)F)c2)[C@H](O)C[C@@H]1O)NC(CO)CO (stereo not given in full) [Fluprostenol serinol amide],scaled lipid accumulation score,[6],≤ 0
"c1ccc(C2CN3CCSC3=N2)cc1 (single isomer, unassigned; (-)) [(-)-Tetramisole hydrochloride]",scaled lipid accumulation score,[4],≤ -0.055
CCCCC(C)(O)C/C=C/[C@H]1[C@H](O)CC(=O)[C@@H]1CCCCCCC(=O)OC (stereo not given in full) [Misoprostol],scaled lipid accumulation score,[6],≤ 0
same,scaled lipid accumulation score,library stock concentration: 5.2 mM,≤ 0
CCCCC[C@H](O)/C=C/[C@@H]1[C@@H](CCCCCCC(=O)O)[C@H](O)C[C@@H]1O [11.beta.-Prostaglandin F1.beta.],scaled lipid accumulation score,[6],≤ 0
COc1cc2ncnc(Nc3ccc(F)c(Cl)c3)c2cc1OCCCN1CCOCC1 [Iressa],scaled lipid accumulation score,[4],0.9 (active)
CC(C)[C@H](O)C(=O)O [(S)-(+)-2-hydroxy-3-Methylbutyric Acid],scaled lipid accumulation score,[6],≤ 0
Cc1cc(C)c(/C=C2\C(=O)Nc3ccccc32)[nH]1 [VEGF Receptor 2 Kinase Inhibitor III],scaled lipid accumulation score,[5],≤ 0
Cc1cc(C)c(/C=C2\C(=O)Nc3ccccc32)[nH]1 [Semaxanib (SU5416)],scaled lipid accumulation score,[5],≤ 0
same,scaled lipid accumulation score,[4],0.145
Cc1cc(C)c(/C=C2\C(=O)Nc3ccccc32)[nH]1,scaled lipid accumulation score,[6],≤ 0
same,scaled lipid accumulation score,[4],≤ 0 and 0.011
CN(C)c1ccc(/C=C2/C(=O)Nc3ccccc32)cc1,scaled lipid accumulation score,[4],≤ 0 and 0.041
same,scaled lipid accumulation score,library stock concentration: 18.9 mM,0.01

# Reference: the supplement of paper PMC9135407
